PubChem BioAssay AID1159580 (chemical genetic matrix, 2015)
The campaign covered roughly 5,500 compounds. About 2,000 (36%) were called active. Another 18% or so got no clear call; they are omitted. No stated cut-off is given here; in the data, active means normalized growth mostly below about 0.91 (no sharp cut-off); inconclusive means no clear call, values can overlap the other calls; inactive means mostly above about 0.92. The list shows a part of the results.

Experiment: chemical genetic growth profiling, strain panel (AID 1159580);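 further: tested at 20 µM; growth read once vehicle control cultures reached saturation at 30 °C; 1 = growth at the plate median or of vehicle wells; lower values mean less growth of the strain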
Conditions: growth OD

Measured: normalized growth

NC(=O)NC1NC(=O)NC1=O (configuration not stated)
inactive: S. cerevisiae deletion strains, locus YJR075W, strain HOC1, hits give low values 1.01 | S. cerevisiae deletion strains, locus YKL009W, strain mrt4, hits give low values 0.989 | S. cerevisiae deletion strains, locus YKL068W, hits give low values 0.987 | S. cerevisiae deletion strains, locus YKL085W, strain MDH1 (second series), hits give low values 0.981 | S. cerevisiae deletion strains, locus YKL085W, strain MDH1, hits give low values 0.981 | S. cerevisiae deletion strains, locus YKL160W, strain elf1, hits give low values 0.979 | S. cerevisiae deletion strains, locus YKL190W, strain CNB1, hits give low values 0.997 | S. cerevisiae deletion strains, locus YKR001C, strain vps1, hits give low values 0.984 | S. cerevisiae deletion strains, locus YKR026C, strain gcn3, hits give low values 1 | S. cerevisiae deletion strains, locus YKR091W, strain srl3, hits give low values 1 | S. cerevisiae deletion strains, locus YLL001W, strain dnm1, hits give low values 1 | S. cerevisiae deletion strains, locus YLL026W, hits give low values 1.01 | S. cerevisiae deletion strains, locus YLL041C, strain sdh2, hits give low values 1 | S. cerevisiae deletion strains, locus YLR027C, strain aat2, hits give low values 1 | S. cerevisiae deletion strains, locus YLR039C, strain RIC1, hits give low values 1.03 | S. cerevisiae deletion strains, locus YLR058C, strain SHM2, hits give low values 0.99 | S. cerevisiae deletion strains, locus YLR102C, strain apc9, hits give low values 0.987 | S. cerevisiae deletion strains, locus YLR113W, strain HOG1, hits give low values 1.04 | S. cerevisiae deletion strains, locus YLR221C, strain rsa3, hits give low values 0.998 | S. cerevisiae deletion strains, locus YLR258W, strain gsy2, hits give low values 1 | S. cerevisiae deletion strains, locus YLR262C, strain YPT6 (second series), hits give low values 1.02 | S. cerevisiae deletion strains, locus YLR262C, strain YPT6, hits give low values 0.965 | S. cerevisiae deletion strains, locus YLR268W, strain sec22, hits give low values 0.917 | S. cerevisiae deletion strains, locus YLR320W, strain mms22, hits give low values 1 | S. cerevisiae deletion strains, locus YLR330W, strain CHS5, hits give low values 0.991 | S. cerevisiae deletion strains, locus YLR342W, strain FKS1 (second series), hits give low values 1.06 | S. cerevisiae deletion strains, locus YLR342W, strain FKS1, hits give low values 1 | S. cerevisiae deletion strains, locus YLR357W, strain rsc2, hits give low values 0.968 | S. cerevisiae deletion strains, locus YLR370C, strain arc18, hits give low values 1 | S. cerevisiae deletion strains, locus YLR371W, strain rom2, hits give low values 0.971 | S. cerevisiae deletion strains, locus YLR384C, strain iki3, hits give low values 1.01 | S. cerevisiae deletion strains, locus YLR418C, strain cdc73, hits give low values 0.965 | S. cerevisiae deletion strains, locus YML016C, strain PPZ1, hits give low values 0.987 | S. cerevisiae deletion strains, locus YML032C, strain rad52, hits give low values 0.981 | S. cerevisiae deletion strains, locus YML120C, strain ndi1, hits give low values 1.01 | S. cerevisiae deletion strains, locus YML124C, strain tub3, hits give low values 0.978 | S. cerevisiae deletion strains, locus YMR058W, strain fet3, hits give low values 1.01 | S. cerevisiae deletion strains, locus YMR078C, strain ctf18, hits give low values 0.976 | S. cerevisiae deletion strains, locus YMR125W, strain sto1, hits give low values 1 | S. cerevisiae deletion strains, locus YMR129W, hits give low values 1 | S. cerevisiae deletion strains, locus YMR205C, strain PFK2, hits give low values 0.982 | S. cerevisiae deletion strains, locus YMR223W, strain ubp8, hits give low values 1 | S. cerevisiae deletion strains, locus YMR231W, strain pep5, hits give low values 0.994 | S. cerevisiae deletion strains, locus YMR263W, strain SAP30, hits give low values 0.988 | S. cerevisiae deletion strains, locus YMR307W, strain GAS1, hits give low values 1.01 | S. cerevisiae deletion strains, locus YNL067W, strain RPL9B, hits give low values 0.982 | S. cerevisiae deletion strains, locus YNL071W, strain lat1, hits give low values 1.01 | S. cerevisiae deletion strains, locus YNL128W, strain TEP1, hits give low values 0.997 | S. cerevisiae deletion strains, locus YNL153C, strain GIM3, hits give low values 0.987 | S. cerevisiae deletion strains, locus YNL183C, strain NPR1, hits give low values 0.977 | S. cerevisiae deletion strains, locus YNL209W, strain ssb2, hits give low values 1 | S. cerevisiae deletion strains, locus YNL233W, strain BNI4, hits give low values 0.978 | S. cerevisiae deletion strains, locus YNL248C, strain rpa49, hits give low values 0.999 | S. cerevisiae deletion strains, locus YNL250W, strain rad50, hits give low values 0.981 | S. cerevisiae deletion strains, locus YNL271C, strain bni1, hits give low values 0.977 | S. cerevisiae deletion strains, locus YNL298W, strain CLA4, hits give low values 0.985 | S. cerevisiae deletion strains, locus YNL307C, strain MCK1, hits give low values 0.985 | S. cerevisiae deletion strains, locus YNL322C, strain KRE1 (second series), hits give low values 0.986 | S. cerevisiae deletion strains, locus YNL322C, strain KRE1, hits give low values 0.998 | S. cerevisiae deletion strains, locus YNR049C, strain mso1, hits give low values 1.01 | S. cerevisiae deletion strains, locus YNR052C, strain pop2, hits give low values 0.992 | S. cerevisiae deletion strains, locus YOL006C, strain TOP1, hits give low values 0.996 | S. cerevisiae deletion strains, locus YOL012C, strain htz1 0.886 | S. cerevisiae deletion strains, locus YOL147C, strain pex11, hits give low values 0.983 | S. cerevisiae deletion strains, locus YOR001W, strain rrp6, hits give low values 1 | S. cerevisiae deletion strains, locus YOR061W, strain CKA2, hits give low values 0.991 | S. cerevisiae deletion strains, locus YOR069W, strain VPS5, hits give low values 0.99 | S. cerevisiae deletion strains, locus YOR070C, strain gyp1, hits give low values 1 | S. cerevisiae deletion strains, locus YOR080W, strain dia2, hits give low values 0.993 | S. cerevisiae deletion strains, locus YOR083W, strain WHI5, hits give low values 0.992 | S. cerevisiae deletion strains, locus YOR106W, strain vam3, hits give low values 0.99 | S. cerevisiae deletion strains, locus YOR136W, strain idh2, hits give low values 0.993 | S. cerevisiae deletion strains, locus YOR144C, strain elg1, hits give low values 0.984 | S. cerevisiae deletion strains, locus YOR184W, strain ser1, hits give low values 0.967 | S. cerevisiae deletion strains, locus YOR231W, strain MKK1, hits give low values 1.03 | S. cerevisiae deletion strains, locus YOR265W, strain rbl2, hits give low values 1.03 | S. cerevisiae deletion strains, locus YOR270C, strain vph1, hits give low values 1.03 | S. cerevisiae deletion strains, locus YOR290C, strain snf2, hits give low values 1.03 | S. cerevisiae deletion strains, locus YOR316C, strain cot1, hits give low values 0.977 | S. cerevisiae deletion strains, locus YPL051W, strain arl3, hits give low values 1 | S. cerevisiae deletion strains, locus YPL055C, strain LGE1, hits give low values 1.01 | S. cerevisiae deletion strains, locus YPL078C, strain atp4, hits give low values 1 | S. cerevisiae deletion strains, locus YPL106C, strain sse1, hits give low values 0.977 | S. cerevisiae deletion strains, locus YPL240C, strain hsp82, hits give low values 1.01 | S. cerevisiae deletion strains, locus YPL241C, strain CIN2, hits give low values 0.992 | S. cerevisiae deletion strains, locus YPL256C, strain CLN2, hits give low values 1.03 | S. cerevisiae deletion strains, locus YPR119W, strain clb2, hits give low values 0.982 | S. cerevisiae deletion strains, locus YPR141C, strain kar3, hits give low values 0.98 | S. cerevisiae deletion strains, locus YPR163C, strain tif3, hits give low values 0.981 | S. cerevisiae deletion strains, locus YPR167C, strain met16, hits give low values 0.979 | S. cerevisiae deletion strains, strain wtn01, hits give low values 0.971 | S. cerevisiae strains, strain wild type, hits give low values 0.996
